Measured values taken from PubChem BioAssay.
Calls of active or inactive are those of the source. Unless noted, no rule for the calls is given here.

Experiments:
[1] = tested on: Wnt5a (protein binding on small-molecule microarray); assay: Wnt5a binders on small-molecule microarray, primary screen, biophysical, 635/667 nm fluorescence (AID 1142); conditions: 635 nm fluorescence, higher = more signal;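 also: fluorescence read at 667 nm with signal to noise per printed feature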
[2] = cell viability in Huh7 cells, primary screen, cytotoxicity control for HCV replication inhibitor project, CellTiter-Glo luminescence, basal, 48 h (AID 1143); conditions: Huh7 HCV replicon, higher = more signal, called active from +8 up or from −8 down;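 also: Huh7 hepatoma cells carrying a hepatitis C replication reporter with no stimulus; test concentration not given here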
[3] = P. aeruginosa biofilm formation inhibitors, primary screen, PAO1 strain, BacTiter-Glo luminescence, LB-PBS (AID 1144); conditions: 12 h, higher = more signal
[4] = CREB reporter modulators without forskolin, primary screen, cell-based, PC12, CRE-LacZ reporter, unstimulated (AID 1145); conditions: no forskolin, luminescence, 4.5 h, higher = more signal, called active from +8 up or from −8 down
[5] = CREB reporter modulators under forskolin, primary screen, cell-based, PC12, CRE-LacZ reporter, forskolin-stimulated (AID 1146); conditions: luminescence, 4.5 h, higher = more signal, called active from +8 up or from −8 down;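 also: PC12 cells with 6xCRE LacZ reporter stimulated by forskolin 10 µM; beta-galactosidase reporter signal reflecting CREB driven transcription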
[6] = target: Streptavidin (Streptomyces avidinii) (UniProt P22629); assay: streptavidin binders on small-molecule microarray, primary screen, artefact control for SMM compound annotation, biophysical, 635/667 nm fluorescence (AID 1147); conditions: streptavidin binding, higher = more signal;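 also: signal reflects streptavidin binding to arrayed compounds as a control protein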
[7] = small-molecule binders of probe aInhba, primary screen, biochemical, small-molecule microarray, 635/667 nm fluorescence (AID 1148); conditions: higher = more signal;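 also: score merges 667nm spot fluorescence with signal-to-noise for antibody binding to printed compounds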
[8] = target: Torsin-1A (Homo sapiens) (UniProt O14656); assay: torsin A binders from cell lysate, primary screen, small-molecule microarray, wild-type, 635/667 nm (AID 1149); conditions: COS7 hTOR1A-WT lysate, 635 nm fluorescence, higher = more signal
[9] = target: Torsin-1A (Homo sapiens) (UniProt O14656); assay: small-molecule binders of mutant TOR1A in lysate, primary screen, cell lysate, small-molecule microarray, COS7 lysate, 635/667 nm fluorescence (AID 1150); conditions: COS7 hTOR1A mutant lysate, 635 nm fluorescence, higher = more signal;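 also: score pools 667 nm emission and signal to noise measuring lysate protein binding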
[10] = tested on: Sonic hedgehog protein (Shh); assay: small-molecule binders of Shh protein, primary screen, biochemical, small-molecule microarray, 635/667 nm fluorescence (AID 1151); conditions: small-molecule microarray binding, 635 nm fluorescence; higher = more signal;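 also: Shh protein binding to compounds spotted on small-molecule microarray slides; score combines spot fluorescence intensity with signal-to-noise across triplicate slides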
[11] = E. coli DRC41 culture turbidity changes, primary screen, E. coli filamentation inducer project, strain DRC41, OD650, 48 h (AID 1152);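 also: E. coli MC1000 strain DRC41 lacking acrAB efflux pump and sulA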; conditions: E. coli DRC41 (acrAB sulA), higher = more signal, called active from +8 up or from −8 down
[12] = small-molecule binders of probe aLefty1, primary screen, biochemical, small-molecule microarray, 635/667 nm fluorescence (AID 1153); conditions: higher = more signal;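 also: score merges spot fluorescence with signal-to-noise ratio from the scanned slide images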
[13] = PSAC antagonists in infected red cells, primary screen, cell-based, P. falciparum Indochina, OD700, 1 h (AID 1154); conditions: P. falciparum Indochina infected RBC osmotic lysis, higher = more signal, called active from +8 up or from −8 down
[14] = PSAC antagonists in infected red cells, primary screen, cell-based, P. falciparum Indochina, OD700, 2 h (AID 1155);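 also: lysis reports solute entry through the parasite surface anion channel PSAC; channel blockers reduce lysis of infected cells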; conditions: P. falciparum Indochina infected erythrocytes, osmotic lysis OD700; higher = more signal, called active from +8 up or from −8 down
[15] = osmotic lysis modulators in infected erythrocytes, primary screen, PSAC antagonist project, cell-based, P. falciparum Indochina, OD700, 3 h (AID 1156); conditions: higher = more signal, called active from +8 up or from −8 down
[16] = PSAC antagonists in infected red cells, primary screen, cell-based, P. falciparum Indochina, OD700, 18 h (AID 1157); conditions: P. falciparum Indochina infected erythrocytes, osmotic lysis OD700, 18 h; higher = more signal, called active from +8 up or from −8 down
[17] = modulators of S6 phosphorylation in cells, primary screen, cell-based, A549, cytoblot, luminescence, serum-stimulated (AID 1158); conditions: A549 phospho-S6 cytoblot, 5 h, higher = more signal;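 also: serum-stimulated A549 lung adenocarcinoma cells; signal is phosphorylated S6 detected by cytoblot immunostaining with HRP secondary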
[18] = target: NADPH oxidase 2 (Homo sapiens) (UniProt P04839); assay: NOX2-dependent H2O2 signal modulators, primary screen, NOX inhibitor project, cell-based, HEK293-NOX2, PMA-stimulated, Amplex Red fluorescence (AID 1159); conditions: 45 min, higher = more signal, called active from +8 up or from −8 down; also: test concentration not given here
[19] = target: NADPH oxidase 4 (Homo sapiens) (UniProt Q9NPH5); assay: NOX4-dependent H2O2 signal modulators, primary screen, NOX inhibitor project, cell-based, HEK293-NOX4, tetracycline-induced, Amplex Red fluorescence (AID 1160); conditions: 45 min, higher = more signal, called active from +8 up or from −8 down
[20] = target: NADPH oxidase 5 (Homo sapiens) (UniProt Q96PH1); assay: NOX5-dependent H2O2 signal modulators, primary screen, NOX inhibitor project, cell-based, HEK293-NOX5, Amplex Red fluorescence (AID 1161); conditions: HEK293-NOX5, ionomycin, 45 min, higher = more signal
Chain of NADPH oxidase 5 (Homo sapiens) (Q96PH1 whole entry, looked up): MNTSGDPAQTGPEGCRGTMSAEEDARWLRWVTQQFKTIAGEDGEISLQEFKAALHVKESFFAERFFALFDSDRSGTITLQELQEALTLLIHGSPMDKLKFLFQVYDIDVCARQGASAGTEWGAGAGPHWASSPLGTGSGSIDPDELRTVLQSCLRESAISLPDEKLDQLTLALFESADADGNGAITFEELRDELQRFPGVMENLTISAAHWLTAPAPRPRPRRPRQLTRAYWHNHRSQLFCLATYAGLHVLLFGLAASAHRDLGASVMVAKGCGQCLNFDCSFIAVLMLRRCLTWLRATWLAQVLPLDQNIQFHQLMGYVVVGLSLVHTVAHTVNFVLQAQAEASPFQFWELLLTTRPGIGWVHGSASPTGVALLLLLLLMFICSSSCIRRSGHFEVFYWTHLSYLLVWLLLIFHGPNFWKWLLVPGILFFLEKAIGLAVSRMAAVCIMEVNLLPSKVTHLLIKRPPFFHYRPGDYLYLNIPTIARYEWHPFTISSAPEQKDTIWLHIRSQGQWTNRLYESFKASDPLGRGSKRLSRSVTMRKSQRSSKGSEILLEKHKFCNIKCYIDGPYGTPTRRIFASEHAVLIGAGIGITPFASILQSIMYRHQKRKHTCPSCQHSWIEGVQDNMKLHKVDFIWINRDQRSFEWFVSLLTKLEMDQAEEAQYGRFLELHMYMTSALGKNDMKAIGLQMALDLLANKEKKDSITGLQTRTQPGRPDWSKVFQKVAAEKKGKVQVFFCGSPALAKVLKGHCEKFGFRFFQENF

Chain of NADPH oxidase 4 (Homo sapiens) (Q9NPH5 whole entry, looked up): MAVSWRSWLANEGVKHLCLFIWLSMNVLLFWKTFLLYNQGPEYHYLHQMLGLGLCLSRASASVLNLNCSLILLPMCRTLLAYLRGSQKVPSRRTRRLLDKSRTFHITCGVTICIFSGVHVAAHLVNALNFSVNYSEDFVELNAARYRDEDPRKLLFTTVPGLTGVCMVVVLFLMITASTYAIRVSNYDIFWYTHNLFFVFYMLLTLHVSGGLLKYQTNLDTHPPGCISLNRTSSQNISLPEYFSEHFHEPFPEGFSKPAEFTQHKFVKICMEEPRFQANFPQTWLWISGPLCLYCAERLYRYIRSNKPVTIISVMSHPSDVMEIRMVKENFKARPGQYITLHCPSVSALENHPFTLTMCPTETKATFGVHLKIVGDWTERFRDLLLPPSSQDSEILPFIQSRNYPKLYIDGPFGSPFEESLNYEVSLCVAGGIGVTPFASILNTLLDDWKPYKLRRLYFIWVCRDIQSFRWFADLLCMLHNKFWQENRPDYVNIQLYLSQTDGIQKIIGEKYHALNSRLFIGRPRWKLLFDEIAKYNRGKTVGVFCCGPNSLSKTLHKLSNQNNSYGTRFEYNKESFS
Chain of Streptavidin (Streptomyces avidinii) (P22629 whole entry, looked up): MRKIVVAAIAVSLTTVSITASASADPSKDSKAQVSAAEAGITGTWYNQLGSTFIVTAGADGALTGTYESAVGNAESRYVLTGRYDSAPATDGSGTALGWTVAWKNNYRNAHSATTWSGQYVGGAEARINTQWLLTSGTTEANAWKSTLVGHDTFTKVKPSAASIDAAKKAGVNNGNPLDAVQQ
Chain of NADPH oxidase 2 (Homo sapiens) (P04839 whole entry, looked up): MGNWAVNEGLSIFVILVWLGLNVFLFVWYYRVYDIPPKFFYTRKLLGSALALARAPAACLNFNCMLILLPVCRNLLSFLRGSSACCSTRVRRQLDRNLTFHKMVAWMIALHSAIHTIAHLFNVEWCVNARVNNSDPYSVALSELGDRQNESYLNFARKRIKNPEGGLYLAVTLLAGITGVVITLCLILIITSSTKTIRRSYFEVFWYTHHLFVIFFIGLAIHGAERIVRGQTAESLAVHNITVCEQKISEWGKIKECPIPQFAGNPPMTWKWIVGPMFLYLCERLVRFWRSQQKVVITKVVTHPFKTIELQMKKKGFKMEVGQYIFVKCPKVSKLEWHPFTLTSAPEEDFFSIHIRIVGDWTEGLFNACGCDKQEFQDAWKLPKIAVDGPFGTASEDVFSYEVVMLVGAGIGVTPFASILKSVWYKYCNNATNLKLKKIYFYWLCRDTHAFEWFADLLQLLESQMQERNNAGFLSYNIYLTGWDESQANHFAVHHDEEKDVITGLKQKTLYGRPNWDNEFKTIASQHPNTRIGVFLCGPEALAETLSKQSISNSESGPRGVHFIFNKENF
Chain of Torsin-1A (Homo sapiens) (O14656 whole entry, looked up): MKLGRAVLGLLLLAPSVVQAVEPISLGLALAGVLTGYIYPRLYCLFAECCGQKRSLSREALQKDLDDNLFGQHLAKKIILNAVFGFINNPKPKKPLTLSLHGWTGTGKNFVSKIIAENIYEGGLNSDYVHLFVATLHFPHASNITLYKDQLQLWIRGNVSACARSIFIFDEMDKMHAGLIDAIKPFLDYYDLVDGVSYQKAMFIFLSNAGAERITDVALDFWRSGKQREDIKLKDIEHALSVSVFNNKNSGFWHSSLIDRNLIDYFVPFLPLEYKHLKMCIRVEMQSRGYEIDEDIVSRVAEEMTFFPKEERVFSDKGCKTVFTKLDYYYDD

Row | Structure (SMILES) | composite z-score [1] | z-score [2] | z-score [3] | z-score [4] | z-score [5] | composite z-score [6] | composite z-score [7] | composite z-score [8] | composite z-score [9] | composite z-score [10] | z-score [11] | composite z-score [12] | z-score [13] | z-score [14] | z-score [15] | z-score [16] | z-score [17] | z-score [18] | z-score [19] | z-score [20]
1 | CN(C)CCCC[C@@H]1NC(=O)[C@@H]2C[C@H](C(=O)NCCCCCCN)[C@H](c3cccc(OCCO)c3)N2C1=O | 0.017 | -0.96 (inactive) | 0.168 (inactive) | 0.139 (inactive) | -0.347 (inactive) | 2.1 | 0.831 | 1.17 | 1.99 | 0.68 | -0.3 (inactive) | 1.1 | 3.07 (inactive) | 0.198 (inactive) | 1.87 (inactive) | 0.105 (inactive) | 0.292 | 0.956 (inactive) | 1.14 (inactive) | 0.941
2 | COC(=O)[C@@]1(Cc2ccc(OC)cc2)[C@H]2c3cc(C(=O)N4CCCC4)n(Cc4ccc(C)c(F)c4F)c3C[C@H]2CN1C(=O)c1ccccc1 | 0.634 | -2.92 (inactive) | 0.605 (inactive) | -1.15 (inactive) | -0.572 (inactive) | 1.81 | 0.289 | -0.429 | 0.839 | -0.746 | -0.548 (inactive) | 0.378 | 3.76 (inactive) | 0.233 (inactive) | 0.894 (inactive) | 1.08 (inactive) | 0.105 | 0.705 (inactive) | 1.23 (inactive) | -3.41
3 | C=CCN1C(=O)[C@@]2(Cc3ccccc31)N=C(c1ccc(OCCCO)cc1)O[C@H]2c1ccccc1 | 0.344 | -3.53 (inactive) | -0.144 (inactive) | 0.47 (inactive) | -1.81 (inactive) | 0.0866 | 0.195 | 0.698 | 0.855 | 1.14 | 0.613 (inactive) | 0.481 | 14.6 (active) | 3.47 (inactive) | 3.29 (inactive) | 1.35 (inactive) | 0.104 | -2.01 (inactive) | -0.253 (inactive) | -2.65
4 | O=C(CS)NCCCCCCNC(=O)[C@@H]1C[C@@H]2C(=O)N[C@@H](Cc3ccccc3)C(=O)N2[C@@H]1c1cccc(OCCO)c1 | 0.879 | 0.0037 (inactive) | -0.614 (inactive) | -0.134 (inactive) | -0.112 (inactive) | 0.253 | -0.163 | 1.1 | 1.48 | 1.49 | -0.92 (inactive) | -0.073 | 4.39 (inactive) | 0.198 (inactive) | 0.839 (inactive) | 0.0799 (inactive) | -0.775 | 1.75 (inactive) | 0.728 (inactive) | -0.131
5 | COC(=O)C(CC#Cc1ccc2c(c1)[C@]1(C(=O)N2)[C@H](C(=O)Nc2nc3ccccc3s2)[C@H]2C(=O)O[C@H](c3ccccc3)[C@H](c3ccccc3)N2[C@@H]1c1ccccc1OCCO)C(=O)OC | 0.573 | -5 (inactive) | -0.438 (inactive) | 0.389 (inactive) | 0.372 (inactive) | 0.679 | 0.12 | 0.25 | 0.733 | 1.03 | -0.839 (inactive) | 0.284 | 4.9 (inactive) | 2.16 (inactive) | -0.174 (inactive) | 1.69 (inactive) | -0.333 | 1.28 (inactive) | 0.252 (inactive) | 0.774
6 | CC(C)CNC(=O)[C@@]1(Cc2ccccc2I)c2ccccc2C(=O)N(C2CCCCC2)[C@H]1c1ccc(CO)cc1 | 0.705 | -1.71 (inactive) | 0.0484 (inactive) | -0.206 (inactive) | -0.0769 (inactive) | -0.346 | 0.23 | 0.222 | 0.551 | 0.187 | -0.664 (inactive) | 0.257 | 3.85 (inactive) | 0.198 (inactive) | 2.26 (inactive) | 0.183 (inactive) | -0.141 | -0.394 (inactive) | 0.839 (inactive) | 0.184
7 | COC(=O)[C@]1(CCC(=O)OC(C)(C)C)N=C(c2ccc(OCCCO)cc2)O[C@@H]1c1ccccc1CN=[N+]=[N-] | 0.714 | -4.56 (inactive) | 0.283 (inactive) | 1.77 (inactive) | -0.955 (inactive) | 0.0874 | 0.24 | -0.351 | -0.0282 | 0.712 | -1.68 (inactive) | 0.235 | 30.3 (active) | 28.3 (active) | -0.615 (inactive) | 5.71 (inactive) | -0.0021 | -3.48 (inactive) | -1.72 (inactive) | -2.41
8 | COC(=O)[C@@]1(Cc2ccc(F)cc2)[C@H]2c3cc(C(=O)N4CCCC4)n(Cc4ccc(S(C)(=O)=O)cc4)c3C[C@H]2CN1C(=O)c1ccccc1 | 0.196 | -1.71 (inactive) | 0.53 (inactive) | 0.39 (inactive) | 0.363 (inactive) | 1.19 | 0.864 | 0.181 | 0.861 | -0.716 | -1.75 (inactive) | 1.24 | 2.29 (inactive) | 0.675 (inactive) | 0.775 (inactive) | 0.643 (inactive) | -0.339 | 0.949 (inactive) | -0.138 (inactive) | -0.744
9 | [N-]=[N+]=NCc1ccccc1C[C@]1(C(N)=O)COC(c2ccc(OCCCO)cc2)=N1 | 0.217 | -2.4 (inactive) | -0.602 (inactive) | -0.585 (inactive) | -1.68 (inactive) | 0.468 | 0.189 | 0.728 | 0.972 | -0.584 | 2.84 (inactive) | 0.52 | 15.3 (active) | 1 (inactive) | 1.68 (inactive) | -0.185 (inactive) | 2.31 | -1.48 (inactive) | -0.0652 (inactive) | -1.07
